The panel holds about 83,000 compounds, 20% with a hit somewhere; the sample as a whole holds those more often.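 Single-dose data. Exposure time 48 hours. Values below 10 considered active.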 Active and inactive are the calls of the source.

The subject of this experiment is SK-MEL-2 melanoma. As to the kind of experiment: NCI-60 one-dose screen, 48 h (100 = growth as untreated, 0 = no growth, -100 = all killed). To be noted: 10 µM unless noted.
Consider `Nc1cc2nc3ccccc3sc-2cc1=O`, for which the growth is 89.4% (inactive). On to `Cc1noc(C)c1-c1cc(O)cc(C(O)c2ccccc2)c1` (centres undefined), for which the growth is 60.4% (inactive). On to `CCCCCC(=O)N(CCCC)CCCC`, for which the growth is 124% (inactive).

Turning to `COc1ccc(/C=N\NC(=O)c2ccncc2)cc1O`, the growth was 90.8% (inactive). With `O=C(Cn1cc(CN2C(=O)c3ccccc3S2(=O)=O)nn1)Nc1ccc([N+](=O)[O-])cc1Cl`, the growth is 91.9% (inactive). As to `Oc1ccc(Nc2nccc(-c3ccc4ccccc4c3)n2)cc1`, the growth is 9.62% (active). With `O=C1C=CC(=O)c2c1nc1n2CCCC1`, the growth is 70.6% (inactive). For `Cc1cc(Nc2nc(N3CCOCC3)nc3ccccc23)n[nH]1`, the growth was 51.5% (inactive). Turning to `Cc1ccc(C2CC3c4ccccc4C2C2CCCCN32)cc1` (centres undefined), the growth is 88.2% (inactive).

With `Cc1csc2ccc(Cl)cc12`, the growth was 99.7% (inactive).

Regarding `O=S(=O)(Nc1ccc(F)c(Cl)c1)c1ccc(-c2cnc(C3CC3)o2)cc1`, the growth was 38% (inactive). In the case of `CC#Cc1nc2ccccc2c(=O)[nH]1` it was 45.4% (inactive). In the case of `C[C@H](CCC(=O)O)[C@H]1CC[C@H]2[C@@H]3CC[C@@H]4/C(=C\c5ccco5)C(=O)/C(=C\c5ccco5)C[C@]4(C)[C@H]3CC[C@]12C` it was 73.2% (inactive); in that of `Cc1cc(Nc2nc(-c3cccnc3)nc3ccccc23)n[nH]1`, 38.8% (inactive); in that of `COc1cc(OC)c(/C=C/c2cc[n+](C)c3ccccc23)c(OC)c1`, -8.65% (active). In the case of `CCCCCCCCCCCCCCCC[N+]1(CC)CCCC1` it was -59.2% (active).

For the compound `CC(=O)OCC(=O)C1CCC=CC1OC(C)=O` (centres undefined), the growth was 88.3% (inactive).

`COC1C/C(=N\O)C2OC(c3ccccc3)OCC2O1` (centres undefined): the growth was 93.3% (inactive). Turning to `CC[C@H](Nc1nc(N)nc(C)c1C#N)c1nc2cccc(NCc3ccc(C(=O)NO)cc3)c2c(=O)n1-c1ccccc1`, the growth is 27.8% (inactive).

Regarding `Cc1nn(-c2ccccc2)c2nc(C)n(-c3ccc(Br)cc3)c(=O)c12`, the growth was 26.6% (inactive). Turning to `Cc1ccc2c(NCCCN(C)C)c3c(C)nn(C)c3nc2c1`, the growth is 44% (inactive).

`NC(CC(=O)O)C(=O)OCc1ccccc1` (centres undefined): the growth was 94.8% (inactive). In the case of `NCCN1CCN(c2nccc(-c3ccc4ccccc4c3)n2)CC1` it was 76.9% (inactive).

In the case of `Nc1ccc(Nc2nccc(-c3ccc4ccccc4c3)n2)cc1`, the growth is 5.47% (active). For `CCCNc1nc(SC)nc(-c2cccc(N)c2)c1C#N`, the growth is 111% (inactive). Consider `CN(C)CCOc1ccc(-c2nc3ccc(-c4nc5ccc(N6CCN(C)CC6)cc5[nH]4)cc3[nH]2)cc1`, for which the growth is 25.7% (inactive). As to `CCCCCCCCCCCCN1CCCC(C)C1` (centres undefined), the growth is 89.6% (inactive). With `COc1ccc(-c2nc(Nc3cc(C)[nH]n3)c3ccccc3n2)cc1`, the growth is 59.7% (inactive). In the case of `CN[C@@]12CC3(C=CC(=O)C=C3)O[C@]1(Cc1ccc(OC)cc1)N(C)C(=O)N2` it was 74.1% (inactive). Regarding `COc1cc2cc(COc3nccc(-c4ccc(Cl)cc4)n3)c(=O)[nH]c2cc1OC`, the growth was 96.7% (inactive). The same measure for `Cc1ccc(S(=O)(=O)N(CCc2ccc(Cl)cc2)S(=O)(=O)c2ccc(C)cc2)cc1`: 75.3% (inactive); for `CC[C@H](Nc1cc(C)nc(N)n1)c1nc2cccc(NCc3ccc(C(=O)NO)cc3)c2c(=O)n1-c1ccccc1`: 33.1% (inactive); for `CN1CCCCC1CCN1c2ccccc2Sc2ccc(Br)cc21` (centres undefined): 69.5% (inactive).

As to `O=C1Nc2ccc(Br)cc2C12CC(c1ccccc1)=NN2` (centres undefined), the growth was 74.9% (inactive). The same measure for `O=C(N/N=C/c1ccc(O)cc1O)c1cccnc1`: 55.6% (inactive); for `O=C(Nc1ccc(F)cc1)Nc1ccc(CCO)cc1`: 112% (inactive). As for `C[C@@H]1CC[C@@H]2[C@@H]1[C@H](OC(=O)/C=C/c1ccccc1)[C@]1(C3CCCCC3)C[C@@H](OC(=O)CO)[C@@]2(C)O1`, the growth is 92.3% (inactive). As to `O=C1Nc2ccccc2/C1=C/C(=N/c1nnc(-c2ccccc2)s1)c1ccccc1`, the growth is 97.4% (inactive). Consider `CCCCCCCCOC(=O)CC[C@@H](C)[C@H]1CC[C@H]2[C@@H]3[C@H](OC(=O)CCN)C[C@@H]4C[C@H](OC(=O)CCN)CC[C@]4(C)[C@H]3C[C@H](OC(=O)CCN)[C@]12C`, for which the growth is 126% (inactive).

For the origin of these results see PubChem BioAssay (NCI).
